Assay results published in PubChem BioAssay AID1159580 (chemical genetic matrix, 2015).
About 2,000 (36%) of roughly 5,500 compounds were called active. Not shown: some 18% with an inconclusive outcome. Cut-off read from the data, not from the text of the source: active = normalized growth mostly below about 0.91 (no sharp cut-off); inconclusive = no clear call, values can overlap the other calls; inactive = mostly above about 0.92. The list shows a part of the results.

Assay: chemical genetic growth profiling, strain panel (AID 1159580);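 note: tested at 20 µM; growth read once vehicle control cultures reached saturation at 30 °C; 1 = growth at the plate median or of vehicle wells; lower values mean less growth of the strain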
Details: growth OD

Measured: normalized growth

CC(=C(CCOP(=O)(O)O)SC(=O)c1ccccc1)N(C=O)Cc1cnc(C)nc1N
inactive: S. cerevisiae deletion strains, locus YAL013W, strain DEP1, hits give low values 1.01 | S. cerevisiae deletion strains, locus YBR021W, strain FUR4, hits give low values 1.01 | S. cerevisiae deletion strains, locus YBR229C, strain ROT2, hits give low values 1.01 | S. cerevisiae deletion strains, locus YCL029C, strain bik1, hits give low values 1 | S. cerevisiae deletion strains, locus YDL035C, strain GPR1, hits give low values 1.02 | S. cerevisiae deletion strains, locus YDL074C, strain BRE1, hits give low values 1.01 | S. cerevisiae deletion strains, locus YDL101C, strain DUN1, hits give low values 1.01 | S. cerevisiae deletion strains, locus YDL134C, strain PPH21, hits give low values 1.02 | S. cerevisiae deletion strains, locus YDL185W, strain tfp1, hits give low values 1.01 | S. cerevisiae deletion strains, locus YDL192W, strain arf1, hits give low values 1.01 | S. cerevisiae deletion strains, locus YDR101C, strain arx1, hits give low values 1 | S. cerevisiae deletion strains, locus YDR150W, strain NUM1, hits give low values 1.01 | S. cerevisiae deletion strains, locus YDR162C, strain NBP2, hits give low values 1.01 | S. cerevisiae deletion strains, locus YDR318W, strain mcm21, hits give low values 1.02 | S. cerevisiae deletion strains, locus YDR388W, hits give low values 1.01 | S. cerevisiae deletion strains, locus YDR502C, strain sam2, hits give low values 1.01 | S. cerevisiae deletion strains, locus YEL061C, strain CIN8, hits give low values 1.01 | S. cerevisiae deletion strains, locus YER110C, hits give low values 1.02 | S. cerevisiae deletion strains, locus YER155C, strain BEM2, hits give low values 1.01 | S. cerevisiae deletion strains, locus YER167W, strain BCK2, hits give low values 1.01 | S. cerevisiae deletion strains, locus YGL078C, strain dbp3, hits give low values 1.02 | S. cerevisiae deletion strains, locus YGL086W, strain mad1, hits give low values 1.01 | S. cerevisiae deletion strains, locus YGL248W, strain PDE1, hits give low values 1 | S. cerevisiae deletion strains, locus YGR135W, strain pre9, hits give low values 1.02 | S. cerevisiae deletion strains, locus YGR229C, strain SMI1, hits give low values 1.02 | S. cerevisiae deletion strains, locus YGR252W, strain gcn5, hits give low values 1 | S. cerevisiae deletion strains, locus YHR030C, strain SLT2, hits give low values 1.01 | S. cerevisiae deletion strains, locus YHR079C, strain IRE1 (second series), hits give low values 1.01 | S. cerevisiae deletion strains, locus YHR094C, strain hxt1, hits give low values 1.01 | S. cerevisiae deletion strains, locus YHR129C, strain ARP1, hits give low values 1 | S. cerevisiae deletion strains, locus YHR200W, strain rpn10, hits give low values 1.01 | S. cerevisiae deletion strains, locus YIL066C, strain RNR3, hits give low values 1.02 | S. cerevisiae deletion strains, locus YIL073C, strain SPO22, hits give low values 1.05 | S. cerevisiae deletion strains, locus YIL125W, strain kgd1, hits give low values 1.01 | S. cerevisiae deletion strains, locus YIR030C, strain dcg1, hits give low values 1.02 | S. cerevisiae deletion strains, locus YJL095W, strain BCK1, hits give low values 1.01 | S. cerevisiae deletion strains, locus YJL134W, strain LCB3, hits give low values 1.01 | S. cerevisiae deletion strains, locus YJL168C, strain set2, hits give low values 1.01 | S. cerevisiae deletion strains, locus YJL187C, strain SWE1 (second series), hits give low values 1.01 | S. cerevisiae deletion strains, locus YJR043C, strain POL32, hits give low values 1.01 | S. cerevisiae deletion strains, locus YJR075W, strain HOC1, hits give low values 1.01 | S. cerevisiae deletion strains, locus YKL009W, strain mrt4, hits give low values 1.01 | S. cerevisiae deletion strains, locus YKL068W, hits give low values 1.02 | S. cerevisiae deletion strains, locus YKL085W, strain MDH1 (second series), hits give low values 1.01 | S. cerevisiae deletion strains, locus YKL085W, strain MDH1, hits give low values 1.01 | S. cerevisiae deletion strains, locus YKL190W, strain CNB1, hits give low values 1.01 | S. cerevisiae deletion strains, locus YKR001C, strain vps1, hits give low values 1.01 | S. cerevisiae deletion strains, locus YLR039C, strain RIC1, hits give low values 1.02 | S. cerevisiae deletion strains, locus YLR058C, strain SHM2, hits give low values 1.02 | S. cerevisiae deletion strains, locus YLR102C, strain apc9, hits give low values 1.01 | S. cerevisiae deletion strains, locus YLR262C, strain YPT6, hits give low values 0.991 | S. cerevisiae deletion strains, locus YLR268W, strain sec22, hits give low values 1 | S. cerevisiae deletion strains, locus YLR330W, strain CHS5, hits give low values 1.01 | S. cerevisiae deletion strains, locus YLR342W, strain FKS1 (second series), hits give low values 1 | S. cerevisiae deletion strains, locus YLR371W, strain rom2, hits give low values 1.02 | S. cerevisiae deletion strains, locus YLR418C, strain cdc73, hits give low values 1.02 | S. cerevisiae deletion strains, locus YML016C, strain PPZ1, hits give low values 1.01 | S. cerevisiae deletion strains, locus YML032C, strain rad52, hits give low values 1.01 | S. cerevisiae deletion strains, locus YML124C, strain tub3, hits give low values 1.01 | S. cerevisiae deletion strains, locus YMR078C, strain ctf18, hits give low values 1.01 | S. cerevisiae deletion strains, locus YMR223W, strain ubp8, hits give low values 1.02 | S. cerevisiae deletion strains, locus YMR263W, strain SAP30, hits give low values 1.01 | S. cerevisiae deletion strains, locus YMR307W, strain GAS1, hits give low values 1.03 | S. cerevisiae deletion strains, locus YNL067W, strain RPL9B, hits give low values 1.01 | S. cerevisiae deletion strains, locus YNL128W, strain TEP1, hits give low values 1.02 | S. cerevisiae deletion strains, locus YNL233W, strain BNI4, hits give low values 1.03 | S. cerevisiae deletion strains, locus YNL250W, strain rad50, hits give low values 1.01 | S. cerevisiae deletion strains, locus YNL271C, strain bni1, hits give low values 1.02 | S. cerevisiae deletion strains, locus YNL298W, strain CLA4, hits give low values 1.01 | S. cerevisiae deletion strains, locus YNL307C, strain MCK1, hits give low values 1.02 | S. cerevisiae deletion strains, locus YNL322C, strain KRE1, hits give low values 1.01 | S. cerevisiae deletion strains, locus YNR052C, strain pop2, hits give low values 1.02 | S. cerevisiae deletion strains, locus YOL006C, strain TOP1, hits give low values 1.01 | S. cerevisiae deletion strains, locus YOL012C, strain htz1 1.14 | S. cerevisiae deletion strains, locus YOL147C, strain pex11, hits give low values 1.02 | S. cerevisiae deletion strains, locus YOR061W, strain CKA2, hits give low values 1.01 | S. cerevisiae deletion strains, locus YOR069W, strain VPS5, hits give low values 1.01 | S. cerevisiae deletion strains, locus YOR136W, strain idh2, hits give low values 1.02 | S. cerevisiae deletion strains, locus YOR144C, strain elg1, hits give low values 1.01 | S. cerevisiae deletion strains, locus YOR184W, strain ser1, hits give low values 1.02 | S. cerevisiae deletion strains, locus YOR316C, strain cot1, hits give low values 1.01 | S. cerevisiae deletion strains, locus YPL055C, strain LGE1, hits give low values 1.01 | S. cerevisiae deletion strains, locus YPR119W, strain clb2, hits give low values 1 | S. cerevisiae deletion strains, locus YPR141C, strain kar3, hits give low values 1.02 | S. cerevisiae deletion strains, locus YPR163C, strain tif3, hits give low values 1.01 | S. cerevisiae deletion strains, locus YPR167C, strain met16, hits give low values 1.01 | S. cerevisiae deletion strains, strain wtn01, hits give low values 1.01 | S. cerevisiae strains, strain wild type, hits give low values 1.01
